Assay outcomes: PubChem, National Center for Advancing Translational Sciences (NCATS)
Rab9 prom act = activates the Rab9 promoter | Huh7 Rab9 promoter-luciferase reporter, luminescence, 24 h | AID 485297 | 320,000 tested, 2.8% active | Potency, µM (top dose mostly 9.22 µM), for the others: top-dose activation, negative = inhibition, usual class: activators; also: % of control where 0% means no effect; nearly all actives have a fitted effect of over 60% in size
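Luminescence read-out: Huh7 cells stably expressing Rab9-luciferase, treated 24 h with compound at 37 °C, then lysed with luciferase reagent for 10 min at ambient before reading.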
SMN2 splice up = increases expression of the SMN2 splice variant; HEK293 SMN2-luciferase splicing reporter, luminescence, 30-36 h; Potency, µM (series often up to 46.1 µM), without a hit: top-dose activity change, positive = activation, hits mostly activators; 210,000 tested, 2.8% active; AID 1458; also: % of control where 0% means no effect; nearly all actives have a fitted effect of over 55% in size
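HEK293 cells carry an SMN2 minigene-luciferase reporter in which exon 7 inclusion puts luciferase in frame. Cells were seeded at 2000 cells/well, attached for 10-12 hours, then exposed to compounds for 30-36 hours at 37C before ONE-Glo luminescence.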
Luc counter = blocks Kinase-Glo luciferase, a counter-screen artifact | Kinase-Glo luciferase, ATP luminescence, 8 min | Potency, µM (series often up to 38.3 µM), for the others: top-dose activity change, negative = inhibition, usual class: inhibitors | 200,000 tested, 0.28% active | AID 1379; also: % is scaled to controls: 0 for no effect and ±100 for the full control effect; nearly all actives have a fitted effect of over 60% in size
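Light output from Kinase-Glo luciferase with luciferin and 10 uM ATP in 50 mM imidazole pH 7.2, KCl, MgCl2, Tween 20, BSA; compound pin-delivered, 8-min ambient incubation, then luminescence read.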
NPC1 promoter act = activators of NPC1 promoter; Huh7 NPC1 promoter luciferase reporter, 24 h; Potency, µM (doses to about 9.22 µM), without a hit: top-dose activation, actives largely listed as activators; 320,000 tested, 2.4% active; also: % of control where 0% means no effect; nearly all actives have a fitted effect of over 60% in size
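Stable NPC1-promoter luciferase Huh7 line; cpd (DMSO) 24 h, 37 °C, 5% CO2; Amplite luciferase reagent 10 min RT; luminescence readout. qHTS format.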
ELG1 genotoxic = genotoxicity induction in ELG1-luciferase HEK293T cells | HEK293T ELG1-luciferase reporter, luminescence, 16 h | Potency, µM (top dose mostly 46 µM), for the others: at the top dose activity change, positive = activation, usual class: activators | 330,000 tested, 1.3% active; also: % of control where 0% means no effect; nearly all actives have a fitted effect of over 60% in size
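Cells (2,000/well) expressing the ELG1-luciferase fusion are dosed by pin tool and kept 16 hr at 37 °C, 5% CO2. Signal comes from ONE-Glo luciferase reagent after 30 min at room temperature.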
FLuc modulator = inhibits or activates purified firefly luciferase, miR-21 counter-screen. P08659. purified FLuc, Km substrates, luminescence inhibition. Potency, µM (titrated, usually from 57.5 µM), for inactives: at the top dose activity change, negative = inhibition, usual class: inhibitors. 360,000 tested, 6.9% active. AID 588342;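 also: plate controls were vehicle for no effect and reference inhibitor for full effect; nearly all actives have a fitted effect of over 55% in size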
Target sequence (P08659 whole entry, looked up): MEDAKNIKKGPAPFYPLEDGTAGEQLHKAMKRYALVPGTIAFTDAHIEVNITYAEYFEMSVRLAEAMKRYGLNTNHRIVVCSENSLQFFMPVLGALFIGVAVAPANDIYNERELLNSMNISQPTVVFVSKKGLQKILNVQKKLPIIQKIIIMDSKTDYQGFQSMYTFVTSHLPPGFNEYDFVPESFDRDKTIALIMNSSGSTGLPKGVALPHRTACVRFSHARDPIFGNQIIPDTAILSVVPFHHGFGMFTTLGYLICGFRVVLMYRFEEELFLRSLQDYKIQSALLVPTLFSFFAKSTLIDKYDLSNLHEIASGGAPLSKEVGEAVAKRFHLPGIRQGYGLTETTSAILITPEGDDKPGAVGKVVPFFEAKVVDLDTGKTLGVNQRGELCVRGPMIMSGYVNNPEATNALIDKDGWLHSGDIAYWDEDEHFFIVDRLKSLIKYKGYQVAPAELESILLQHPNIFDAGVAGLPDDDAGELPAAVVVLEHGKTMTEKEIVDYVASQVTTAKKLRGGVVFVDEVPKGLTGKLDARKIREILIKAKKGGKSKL
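Purified P. pyralis luciferase (10nM final) with 10uM D-luciferin and 10uM ATP (Km levels) in 50mM Tris acetate pH 7.5, 10mM Mg acetate, 0.01% Tween-20, 0.05% BSA; qHTS 6-point titration, ~60 µM downward; luminescence read.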
Active calls of the source: *; ? = inconclusive; . = not tested or not shown; [ ] = another dose, or the depositor's remark. This is a sample that favours compounds with a hit; in the whole collection about 7.5% have one here. Calls follow the shape of the dose curve; as a rule, active = well fitted curve in the direction sought with a large enough effect; inconclusive = small, poorly fitted or top-dose-only effect, or another doubt; inactive = no such curve, though single readings can be large; an effect the other way counts as inactive or inconclusive. Potency is read from the fitted curve at half-maximal effect.

SMILES	Rab9 prom act	SMN2 splice up	Luc counter	NPC1 promoter act	ELG1 genotoxic	FLuc modulator
CCOc1ccccc1Oc1ncnc2c1oc1ccccc12	.	.	.	.	.	6%
CC(C)(C)n1cnc2cc(NCc3ccccc3Cl)ccc21	.	29%	.	.	.	13µM*
O=C(C1CC(c2ccccc2O)=NO1)N1CCCCC1 (configuration not stated)	4.5µM*	0.16µM*	-8%	?	13µM*	15µM*
O=C(CCn1c2c(c3ccccc31)CCCC2)NNC(=O)c1ccccc1[N+](=O)[O-]	0%	1%	-2%	-2%	1%	?
COc1ccc(NC(=O)C2CCN(C3=NS(=O)(=O)C(c4ccc(C)c(C)c4)=C3C)CC2)c(OC)c1	.	.	.	.	.	-10%
Cc1ccc(C(=O)Nc2cccc(O)c2)cc1S(=O)(=O)N1CCCCCC1	?	-5%	.	29%	6%	15µM*
Cc1cccc(OCC(=O)NCC(=O)N/N=C/c2c(C)[nH]c3ccccc23)c1	1%	.	.	-4%	-11%	0%
CC(C)(C)c1ccc(C(=O)NCCC(=O)Nc2cc(Cl)ccc2N2CCOCC2)cc1	-5%	.	.	-5%	-8%	21µM*
COc1ccc(/C=N/NC(=O)c2cccc(COCC(F)(F)C(F)F)c2)cc1	3%	11%	10%	-1%	0%	5.4µM*
Cc1cc(C)c2nc(N3CCCC(C(=O)NCCCN4CCOCC4)C3)sc2c1 (configuration not stated)	?	14µM*	-4%	23%	15%	?
Cc1ccc(CO)cc1Nc1ncnc2onc(-c3ccc(F)cc3)c12	.	-13%	.	.	.	-5%
N/C(=N\OC(=O)c1cccc(F)c1)c1ccccn1	1.6µM*	.	.	3.5µM*	?	1.1µM*
COCCNC(=O)c1ccc2c3n(nc2c1)-c1ccc(C)cc1CO3	1.1µM*	.	.	0.71µM*	?	6.7µM*
O=C(CNC(=O)c1ccccc1Cl)N/N=C/c1ccc2c(c1)OCO2	2%	.	.	-1%	3%	?
NNC(=O)Cn1c(COc2ccc(Cl)cc2)nc2ccccc21	2%	6%	-7%	-5%	5%	12µM*
O=C(c1ccco1)N1CCN(c2c([N+](=O)[O-])nn(-c3cccc(Cl)c3)[n+]2[O-])CC1	-2%	-9%	-3%	-6%	-1%	-6%
CC(C)(C)c1ccc(C(=O)NCCOc2ccccc2F)cc1	?	.	.	16%	0.73µM*	0.27µM*
COc1ccc(/C(N)=N/OC(=O)COc2ccccc2Cl)cc1	11%	?	-7%	7%	?	21µM*
COc1nccnc1NS(=O)(=O)c1ccc(N=Cc2c(C)[nH]n(-c3ccc(C)c(C)c3)c2=O)cc1	15%	-19%	10µM*	3%	12%	15µM*
CCOC(=O)c1ccc(NC(=O)c2ccco2)cc1	2.2µM*	.	.	3.5µM*	?	11µM*
CC(=O)N1CCN(C(=O)CNC(=O)c2cccs2)CC1	-3%	.	.	0%	-2%	.
Sc1oc(-c2ccccc2)cc1C=Nc1ccccc1	6%	-21%	-3%	0%	12µM*	2.1µM*
CCCCN1C(=O)/C(=C2\SC(N3CCCCC3)=NC2=O)c2ccccc21	1.8µM*	?	-12%	1.4µM*	?	2.1µM*
Cc1ccc(/C(O)=C/c2nc3ccccc3oc2=O)cc1	-1%	.	.	-3%	-6%	3µM*
O=C(OCC(=O)N1CCCCC1)c1cc2ccccc2cc1O	12%	-5%	-5%	12%	?	24µM*
SMILES	Rab9 prom act	SMN2 splice up	Luc counter	NPC1 promoter act	ELG1 genotoxic	FLuc modulator
O=[N+]([O-])c1ccc(O)c(/C=N/Nc2ccccn2)c1	-25%	-86%	-1%	-15%	14%	4%
O=C(O)Cn1c(O)c(C=Nc2ccccc2)sc1=S	4%	-13%	-2%	-5%	-2%	?
Nc1nnc(-c2ccccc2[N+](=O)[O-])o1	-5%	-1%	1%	-1%	2%	-8%
Cc1ccc2cc(-c3noc(C(C)(C)C)n3)c(=O)[nH]c2c1	21%	-4%	3%	8%	1%	-18%
COC(=O)c1ccc(/C=N/NC(=O)c2ccccc2Cl)cc1	18%	21%	-1%	14%	9%	?
O=C(CSc1nnc(NC(=O)c2ccc(F)cc2F)s1)NC1CC1	?	.	.	?	?	7.6µM*
O=C(Nc1ccc2c(c1)CCC2)C1CCCN(c2ncccn2)C1 (configuration not stated)	?	13µM*	-4%	4µM*	?	5.4µM*
CCN(CC)C(=O)COc1ccc2c(-c3ccccc3)cc(=O)oc2c1	-3%	.	.	-5%	0%	-7%
Cc1ccc(C(=O)Nc2cccnc2Cl)cc1Cl	?	.	.	?	18µM*	17µM*
O=C(CSc1ccc(-c2ccco2)nn1)Nc1ccc(F)cc1F	1%	.	.	7%	-13%	?
CC(C)OC(=O)c1ccc(NC(=O)c2ccccc2)cc1	?	13µM*	-5%	4µM*	17%	15µM*
O=C(N/N=C1\CCc2ccccc21)c1ccccc1Cl	2.8µM*	10µM*	-4%	2.2µM*	18µM*	11µM*
Cc1ccc(/C(N)=N/OC(=O)c2cccc(F)c2)cc1	16%	.	.	14%	?	3µM*
CCOC(=O)C1CCCN(C(=O)c2cnn3c(C(F)(F)F)cc(-c4ccccc4)nc23)C1 (configuration not stated)	-3%	6%	0%	-2%	-4%	-1%
Fc1ccccc1Cc1cn2cc(-c3ccc(Cl)cc3)nc2s1	.	?	.	.	.	0.3µM*
CCOC(=O)c1c(C)[nH]c(C(=O)COC(=O)c2oc3ccccc3c2C)c1C	-2%	-10%	-3%	4%	3%	2%
O=C(O)c1cccc(NC(=S)NC(=O)c2ccc(-c3ccccc3)cc2)c1	?	3.2µM*	1%	0.35µM*	?	1.1µM*
CC(C)Oc1cccc(C(=O)Nc2ccc(Br)cc2F)c1	1.3µM*	5µM*	-1%	3.5µM*	?	0.95µM*
CC(Sc1nnc(Nc2ccccc2)s1)C(=O)Nc1nc(-c2ccccc2)cs1 (configuration not stated)	1%	4µM*	3%	-2%	-8%	-5%
O=C(CN1C(=O)/C(=C/c2ccccc2F)Sc2ccccc21)NCC1CCCO1 (configuration not stated)	0%	.	.	-2%	-9%	-12%
Nc1nc(SCC(=O)NC2CCCC2)[nH]c(=O)c1-c1ccccc1	-3%	-1%	1%	0%	0%	4%
O=C(O)CCCN1C(=O)/C(=C/C=C/c2ccco2)SC1=S	-1%	.	.	-2%	4%	27µM*
O=C(Nc1cccc(F)c1)N1CC2(CCN(C(=O)c3cc(C(F)(F)F)cc(C(F)(F)F)c3)CC2)C1	.	-8%	-5%	.	.	.
O=C(c1cc(-c2ccco2)nc2ccccc12)N1CCN(c2ccc(F)cc2)CC1	9%	5%	0%	-1%	-8%	19µM*
